According to PubChem BioAssay (EPA / NIEHS):
The source made the active and inactive calls. How the source made its calls: active means hit-call score of the fitted dose curve at least 0.9, where 1 is the maximum; inactive means score below 0.9.

Columns and labels:
[1] = ATG_E_Box_CIS: Attagene CIS-FACTORIAL HepG2 Assay for human Enhancer Box (E-box) (AID 2282936); conditions: HepG2 E-box cis-reporter transcription, actives raise or lower the signal
Summary of the method: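 E-box-driven reporter transcripts measured in transiently transfected HepG2 after 24 h exposure: RNA reverse-transcribed, PCR-amplified, fluorescently labelled, digested and resolved by capillary electrophoresis. Gain or loss relative to DMSO.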

[2] = ATG_M_61_CIS: Attagene CIS-FACTORIAL HepG2 Assay for M61 Transcription Factor (Internal Marker) (AID 2282937); conditions: HepG2 Attagene CIS-FACTORIAL M61 internal marker reporter; actives raise or lower the signal
Summary of the method: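 Cells were transfected with reporter units under cis-regulatory promoters, treated with chemicals for 24 h, then lysed for RNA. Reporter transcripts were quantified by RT-PCR and capillary electrophoresis, and activity was fitted bidirectionally against DMSO.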

[3] = ATG_EGR_CIS: Attagene CIS-FACTORIAL HepG2 Assay for human Early Growth Response 1 (EGR1) (AID 2282938); conditions: HepG2 Attagene CIS-FACTORIAL EGR reporter mRNA; actives raise or lower the signal
Summary of the method: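 Endogenous TF activity in HepG2 liver cells was gauged through cis-promoter reporter constructs transiently transfected. After 24 h dosing, reporter mRNA was quantified by RT-PCR and capillary electrophoresis, and curves fitted in both directions versus DMSO.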

[4] = ATG_M_19_CIS: Attagene CIS-FACTORIAL HepG2 Assay for M19 Transcription Factor (Internal Marker) (AID 2282939); conditions: HepG2 Attagene CIS-FACTORIAL M19 internal marker reporter; actives raise or lower the signal
Summary of the method: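 Transfect HepG2 with MRTU reporter library → dose chemical, 24 h → isolate total RNA, reverse-transcribe with oligo(dT) → PCR, 6-FAM label, HpaI cut (2 h, 37 C) → capillary electrophoresis. Bidirectional fit vs DMSO.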

[5] = molecular target: Hepatocyte nuclear factor 3-beta (Homo sapiens) (UniProt Q9Y261); assay: ATG_FoxA2_CIS: Attagene CIS-FACTORIAL HepG2 Assay for human Forkhead box A2 (FOXA2) (AID 2282942); conditions: HepG2 cis-reporter transcription factor activity, 24 h; actives raise or lower the signal
Hepatocyte nuclear factor 3-beta (Homo sapiens), sequence (Q9Y261 whole entry, looked up): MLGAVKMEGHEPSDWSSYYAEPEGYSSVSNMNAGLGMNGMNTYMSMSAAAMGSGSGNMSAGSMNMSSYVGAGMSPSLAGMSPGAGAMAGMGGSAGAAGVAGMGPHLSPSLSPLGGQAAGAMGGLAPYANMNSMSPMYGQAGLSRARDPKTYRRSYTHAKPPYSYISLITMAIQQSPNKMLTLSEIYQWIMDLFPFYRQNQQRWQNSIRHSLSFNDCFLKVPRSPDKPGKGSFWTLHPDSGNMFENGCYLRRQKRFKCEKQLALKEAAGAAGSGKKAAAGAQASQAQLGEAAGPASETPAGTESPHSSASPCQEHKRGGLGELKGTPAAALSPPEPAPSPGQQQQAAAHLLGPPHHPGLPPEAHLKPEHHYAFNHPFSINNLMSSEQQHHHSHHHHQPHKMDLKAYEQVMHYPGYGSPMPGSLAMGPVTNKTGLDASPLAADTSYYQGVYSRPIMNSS
Summary of the method: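 Endogenous transcription factor activity was read in HepG2 cells carrying transiently transfected cis-promoter reporter units. After 24 h dosing, reporter mRNA was quantified by RT-PCR and capillary electrophoresis, and values fitted bidirectionally versus DMSO.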

[6] = ATG_GATA_CIS: Attagene CIS-FACTORIAL HepG2 Assay for human GATA Binding Protein (AID 2282944); conditions: HepG2 GATA cis-element reporter, Attagene multiplex mRNA; actives raise or lower the signal
Summary of the method: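 Transient MRTU transfection, HepG2, 24 h compound exposure. Total RNA → oligo(dT) RT → PCR → 6-FAM primer extension → HpaI cut → CE. Bidirectional fit vs DMSO.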

[7] = ATG_GLI_CIS: Attagene CIS-FACTORIAL HepG2 Assay for human Zinc Finger Protein GLI1 (AID 2282945); conditions: HepG2, Attagene cis-factorial reporter mRNA, GLI element; actives raise or lower the signal
Summary of the method: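 Bidirectional curve fits relative to DMSO, using reporter mRNA levels from RT-PCR plus capillary electrophoresis. Cells were HepG2 transiently carrying cis-regulated reporter constructs, harvested 24 h after dosing.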

[8] = ATG_GRE_CIS: Attagene CIS-FACTORIAL HepG2 Assay for human Glucocorticoid Response Elements (GRE) (AID 2282947); conditions: HepG2 GRE cis-reporter, Attagene multiplex mRNA; actives raise or lower the signal
Summary of the method: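 Reporter transcripts read by RT-PCR with capillary electrophoresis fluorescence after a 24 h chemical exposure of HepG2 cells transiently transfected with multiple cis-element reporter units. Gain or loss fitted against DMSO.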

[9] = ATG_ISRE_CIS: Attagene CIS-FACTORIAL HepG2 Assay for human Interferon Regulatory Factor 1 (IRF1) binding to an Interferon-Stimulated Response Element (ISRE) (AID 2282948); conditions: HepG2 ISRE cis-reporter (Attagene), mRNA transcription readout; actives raise or lower the signal
Summary of the method: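 Uses HepG2 liver cells transfected with cis-regulated reporters and measures mRNA 24 h post-dosing through RT-PCR, primer-extension labelling and capillary electrophoresis, with DMSO as negative control.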

[10] = ATG_M_06_CIS: Attagene CIS-FACTORIAL HepG2 Assay for M06 Transcription Factor (Internal Marker) (AID 2282950); conditions: HepG2 Attagene CIS-FACTORIAL M06 internal marker reporter; actives raise or lower the signal
Summary of the method: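 Read-out is fluorescence of labelled reporter cDNA fragments resolved by capillary electrophoresis after RT-PCR. Cells: HepG2 carrying transfected cis-promoter reporter units, treated 24 h. Gain or loss of signal fitted relative to DMSO.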

[11] = molecular target: Hypoxia-inducible factor 1-alpha (Homo sapiens) (UniProt Q16665); assay: ATG_HIF1a_CIS: Attagene CIS-FACTORIAL HepG2 Assay for human Hypoxia Inducible Factor 1 (HIF1A) (AID 2282951); conditions: HepG2 Attagene cis-factorial HIF1a reporter transcription; actives raise or lower the signal
Hypoxia-inducible factor 1-alpha (Homo sapiens), sequence (Q16665 whole entry, looked up): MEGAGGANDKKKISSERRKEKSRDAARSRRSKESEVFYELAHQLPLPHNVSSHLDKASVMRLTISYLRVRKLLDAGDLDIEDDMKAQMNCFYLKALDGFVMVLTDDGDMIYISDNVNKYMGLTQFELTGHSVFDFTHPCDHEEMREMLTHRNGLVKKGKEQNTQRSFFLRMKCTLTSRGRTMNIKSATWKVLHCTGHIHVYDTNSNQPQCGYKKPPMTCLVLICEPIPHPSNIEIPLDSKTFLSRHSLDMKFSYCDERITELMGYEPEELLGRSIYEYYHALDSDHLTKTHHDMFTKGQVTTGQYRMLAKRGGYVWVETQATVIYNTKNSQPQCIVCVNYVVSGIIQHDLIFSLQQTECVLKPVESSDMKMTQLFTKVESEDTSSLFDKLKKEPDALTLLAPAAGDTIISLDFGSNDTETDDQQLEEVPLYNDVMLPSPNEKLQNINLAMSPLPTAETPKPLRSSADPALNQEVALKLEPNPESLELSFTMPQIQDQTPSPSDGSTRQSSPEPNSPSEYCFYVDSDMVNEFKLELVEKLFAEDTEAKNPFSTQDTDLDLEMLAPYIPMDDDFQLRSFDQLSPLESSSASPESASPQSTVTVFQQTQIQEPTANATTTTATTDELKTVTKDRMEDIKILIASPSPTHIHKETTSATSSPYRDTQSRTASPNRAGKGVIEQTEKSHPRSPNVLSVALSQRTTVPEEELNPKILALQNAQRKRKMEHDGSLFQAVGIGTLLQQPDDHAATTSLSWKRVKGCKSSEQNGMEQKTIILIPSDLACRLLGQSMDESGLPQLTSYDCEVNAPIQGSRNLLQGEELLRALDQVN
Summary of the method: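 Measures endogenous transcription-factor activity through cis-regulated reporter mRNA in HepG2. Cells dosed 24 h; transcripts quantified by RT-PCR with 6-FAM-labelled products separated by capillary electrophoresis; DMSO serves as negative control.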

[12] = molecular target: Hepatocyte nuclear factor 6 (Homo sapiens) (UniProt Q9UBC0); assay: ATG_HNF6_CIS: Attagene CIS-FACTORIAL HepG2 Assay for human Hepatocyte Nuclear Factor 6 (HNF6) (AID 2282952); conditions: HepG2 Attagene cis-factorial HNF6 reporter transcription; actives raise or lower the signal
Hepatocyte nuclear factor 6 (Homo sapiens), sequence (Q9UBC0 whole entry, looked up, the tested form may be a part): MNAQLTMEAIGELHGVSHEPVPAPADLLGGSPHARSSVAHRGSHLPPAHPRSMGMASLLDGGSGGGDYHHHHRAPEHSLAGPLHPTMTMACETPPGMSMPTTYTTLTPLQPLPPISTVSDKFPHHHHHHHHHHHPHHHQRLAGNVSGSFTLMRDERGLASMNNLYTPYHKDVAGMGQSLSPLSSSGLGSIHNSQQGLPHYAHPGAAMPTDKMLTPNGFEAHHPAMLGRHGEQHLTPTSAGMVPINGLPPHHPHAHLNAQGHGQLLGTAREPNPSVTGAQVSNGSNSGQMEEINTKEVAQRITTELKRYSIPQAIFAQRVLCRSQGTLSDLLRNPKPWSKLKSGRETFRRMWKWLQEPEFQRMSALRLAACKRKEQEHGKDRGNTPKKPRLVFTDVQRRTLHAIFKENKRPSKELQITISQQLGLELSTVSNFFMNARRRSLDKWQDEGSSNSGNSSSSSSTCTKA
Summary of the method: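 First, HepG2 cells were transfected with the multiplexed cis reporter library and dosed with chemical for 24 h. Next, RNA was reverse-transcribed, PCR-amplified and fluorescently labelled. Finally, HpaI-digested fragments were read by capillary electrophoresis.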

[13] = ATG_MRE_CIS: Attagene CIS-FACTORIAL HepG2 Assay for human Metal Responsive Element (MRE) (AID 2282954); conditions: HepG2 MRE cis-reporter transcription, Attagene multiplex; actives raise or lower the signal
Summary of the method: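 Endogenous MRE-dependent transcription read as reporter mRNA in transiently transfected human HepG2 cells at 24 h. RNA reverse-transcribed, PCR-amplified, labelled and resolved by capillary electrophoresis; gain or loss relative to DMSO.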

[14] = ATG_PBREM_CIS: Attagene CIS-FACTORIAL HepG2 Assay for human Phenobarbital-responsive Enhancer Module (PBREM) (AID 2282955); conditions: HepG2 PBREM cis-reporter, Attagene multiplexed transcription; actives raise or lower the signal
Summary of the method: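 Fluorescence of labelled reporter cDNA fragments, resolved by capillary electrophoresis, gives mRNA induction in transfected HepG2 cells treated for 24 h; DMSO serves as negative control and baseline.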

[15] = ATG_Ets_CIS: Attagene CIS-FACTORIAL HepG2 Assay for human Erythroblast Transformation Specific (ETS) (AID 2282941); conditions: HepG2 ETS cis-reporter transcription, actives raise or lower the signal
Summary of the method: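 Bidirectional fit versus DMSO of reporter mRNA signal, detected by RT-PCR and capillary electrophoresis in HepG2 cells transiently transfected with cis-element reporters and dosed 24 h.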

[16] = ATG_FoxO_CIS: Attagene CIS-FACTORIAL HepG2 Assay for human Forkhead box O (FoxO) (AID 2282943); conditions: HepG2 Attagene cis-reporter, FoxO element, mRNA; actives raise or lower the signal
Summary of the method: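 HepG2, transient MRTU transfection (cis element, endogenous TFs). Dose 24 h. TriZol RNA → oligo(dT) RT → PCR → 6-FAM primer extension → HpaI cut → CE. Gain/loss vs DMSO.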

[17] = molecular target: Bile acid receptor (Homo sapiens) (UniProt Q96RI1); assay: ATG_IR1_CIS: Attagene CIS-FACTORIAL HepG2 Assay for human Nuclear Receptor Subfamily 1 Group H Member 4 (NR1H4), IR1 submotif (AID 2282946); conditions: IR1 reporter transcription, actives raise or lower the signal
Bile acid receptor (Homo sapiens), sequence (Q96RI1 whole entry, looked up): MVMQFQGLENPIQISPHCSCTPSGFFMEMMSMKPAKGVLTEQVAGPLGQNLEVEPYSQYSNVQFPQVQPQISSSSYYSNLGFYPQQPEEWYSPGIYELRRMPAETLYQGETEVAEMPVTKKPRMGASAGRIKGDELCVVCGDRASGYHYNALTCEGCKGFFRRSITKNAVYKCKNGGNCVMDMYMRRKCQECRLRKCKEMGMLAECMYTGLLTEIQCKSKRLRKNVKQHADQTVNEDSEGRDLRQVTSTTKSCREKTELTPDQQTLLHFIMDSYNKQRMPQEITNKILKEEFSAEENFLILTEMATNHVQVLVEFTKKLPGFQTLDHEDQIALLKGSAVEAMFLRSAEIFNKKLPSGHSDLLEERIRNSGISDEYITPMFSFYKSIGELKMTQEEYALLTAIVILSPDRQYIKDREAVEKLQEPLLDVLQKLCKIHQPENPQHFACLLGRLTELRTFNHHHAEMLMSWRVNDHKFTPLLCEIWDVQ
Summary of the method: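 HepG2 cells transiently transfected with multiplexed cis-element reporter units read endogenous transcription factor activity. After 24 h compound exposure, reporter mRNA was quantified by RT-PCR, fluorescent labelling, HpaI digestion and capillary electrophoresis; bidirectional fitting versus DMSO baseline.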

[18] = ATG_M_32_CIS: Attagene CIS-FACTORIAL HepG2 Assay for M32 Transcription Factor (Internal Marker) (AID 2282949); conditions: HepG2 Attagene cis-factorial M32 reporter, mRNA; actives raise or lower the signal;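 further: background control marker of the multiplexed CIS panel rather than a real target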
Summary of the method: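 HepG2 human liver cells transiently transfected with cis-promoter-driven multiple reporter transcription units, dosed 24 h. Reporter mRNA quantified by RT-PCR, FAM-labelled primer extension, HpaI digest and capillary electrophoresis; bidirectional fit versus DMSO baseline.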

[19] = molecular target: Heat shock factor protein 1 (Homo sapiens) (UniProt Q00613); assay: ATG_HSE_CIS: Attagene CIS-FACTORIAL HepG2 Assay for human Heat Shock Transcription Factor 1 (HSE) (AID 2282953); conditions: HepG2 HSE cis-reporter, Attagene RNA transcription; actives raise or lower the signal
Heat shock factor protein 1 (Homo sapiens), sequence (Q00613 whole entry, looked up): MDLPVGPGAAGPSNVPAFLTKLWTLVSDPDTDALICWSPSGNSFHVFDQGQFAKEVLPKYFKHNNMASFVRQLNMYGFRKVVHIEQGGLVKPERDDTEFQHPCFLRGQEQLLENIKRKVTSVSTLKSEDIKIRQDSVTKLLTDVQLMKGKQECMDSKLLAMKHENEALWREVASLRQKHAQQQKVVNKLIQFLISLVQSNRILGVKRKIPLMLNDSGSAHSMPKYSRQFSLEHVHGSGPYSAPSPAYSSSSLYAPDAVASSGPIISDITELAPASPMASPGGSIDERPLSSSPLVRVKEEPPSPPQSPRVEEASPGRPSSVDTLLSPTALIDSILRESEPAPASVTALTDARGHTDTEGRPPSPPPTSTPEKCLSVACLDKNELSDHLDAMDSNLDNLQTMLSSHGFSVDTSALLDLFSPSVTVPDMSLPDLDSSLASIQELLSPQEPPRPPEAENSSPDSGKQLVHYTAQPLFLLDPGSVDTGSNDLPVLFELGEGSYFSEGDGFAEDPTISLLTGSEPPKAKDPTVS
Summary of the method: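 HepG2, transient MRTU transfection, cis-promoter reporters (endogenous TF activity). 24 h compound. RNA → oligo(dT) RT → PCR → 6-FAM primer extension → HpaI cut → CE. Bidirectional fit vs DMSO.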

[20] = ATG_ERE_CIS: Attagene CIS-FACTORIAL HepG2 Assay for Estrogen Response Element (ERE) (AID 2282940); conditions: HepG2 ERE cis-reporter, Attagene RNA transcript; actives raise or lower the signal
Summary of the method: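 Transient MRTU transfection of human HepG2; cis-element promoters; 24 h dosing; total RNA → RT (oligo dT) → PCR → 6-FAM primer extension → HpaI digest → CE fluorescence. Bidirectional fit, DMSO baseline.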

Measured: AC50

CCOP(=S)(OCC)OC(Cl)C(Cl)(Cl)Cl (configuration not stated)
active: [13] 32.9 µM
not listed: [15] | [16] | [17] | [18] | [19] | [20]
inactive: all other assays above

COc1cccc(C(=O)NN(C(=O)c2cc(C)cc(C)c2)C(C)(C)C)c1C
active: [16] 12.9 µM | [14] 3.46 µM
not listed: [8] | [18] | [19] | [20]
inactive: all other assays above

CC(Oc1cccc(Cl)c1)C(=O)O (configuration not stated)
not listed: [15] | [16] | [19] | [20]
inactive: all other assays above

C=C(C)[C@H]1Cc2c(ccc3c2O[C@@H]2COc4cc(OC)c(OC)cc4[C@@H]2C3=O)O1
active: [6] 1.21 µM | [11] 0.0274 µM | [13] 0.0899 µM | [14] 0.0505 µM
not listed: [20]
inactive: all other assays above

Cc1cc(C2CC2)nc(Nc2ccccc2)n1
active: [3] 50 µM | [20] 12.8 µM | [5] 33 µM | [9] 81 µM | [11] 50 µM | [13] 74.7 µM | [14] 50 µM
not listed: [2] | [8] | [16] | [18] | [19]
inactive: all other assays above

CCCCOC(=O)[C@@H](C)Oc1ccc(Oc2ccc(C#N)cc2F)cc1
not listed: [15] | [16] | [17]
inactive: all other assays above

Cc1ccn2nc(S(=O)(=O)Nc3c(F)cccc3F)nc2n1
not listed: [8] | [15] | [18] | [19] | [20]
inactive: all other assays above
